JMJD2A Tudor: inhibitors of human JMJD2A Tudor domain | O75164 | AlphaScreen JMJD2A-Tudor / H3K4me3 peptide binding | Potency, µM (titrated, usually from 114 µM), without a hit: at the highest dose activity change, negative = inhibition, hits mostly inhibitors | 390,000 compounds, 4.4% hits; also: potency is read from the fitted curve at half-maximal effect; % is scaled to controls: 0 for no effect and ±100 for the full control effect; nearly all actives have a fitted effect of over 50% in size
Six1-Eya2 blk: inhibitors of human Six1/Eya2 interaction; AlphaScreen GST-Six1/His-Eya2 binding, biochemical; active compounds read low; 360,000 compounds, 0.56% hits; activity change, % (no concentration beside the values); Q15475+O00167; in the data active = activity change below about -65%; inconclusive = mostly about -30% to -63%; also: % is scaled to controls: 0 for no effect and ±100 for the full control effect
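GST-Six1 + His-Eya2 (5X stock: 250/500 nM); Tris pH 8.0, 300 mM NaCl, 0.05% BSA, 0.02% Tween 20; GSH donor/Ni acceptor beads; 1 h 37 °C dark; AlphaScreen readout.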
CtBP-E1A blk: blocks the CtBP interaction with E1A | AlphaScreen GST-E1A/His-CtBP binding, 1536-well; active compounds read low | activity change, % (concentration not given with the values) | 340,000 compounds, 0.49% hits | AID 651724; in the data active = activity change below about -65%; inconclusive = mostly about -30% to -63%; also: % is scaled to controls: 0 for no effect and ±100 for the full control effect
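GST-E1A and His-tagged CtBP (125 nM each as 5X stock) were preincubated with pin-transferred compound for 2 h at 37 °C in the dark, then glutathione donor and nickel acceptor beads were added for 1 h before AlphaScreen reading.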
G9a block: blocks human histone lysine methyltransferase G9a; Q96KQ7; Potency, µM (doses to about 102 µM), inactives show top-dose activity, negative = inhibition, most hits filed as inhibitors; 350,000 compounds, 8.8% hits; G9a H3K9 monomethylation, AlphaScreen, 2 h; also: potency is read from the fitted curve at half-maximal effect; % is scaled to controls: 0 for no effect and ±100 for the full control effect; nearly all actives have a fitted effect of over 75% in size
Target sequence (Q96KQ7 913-1193 limits assumed): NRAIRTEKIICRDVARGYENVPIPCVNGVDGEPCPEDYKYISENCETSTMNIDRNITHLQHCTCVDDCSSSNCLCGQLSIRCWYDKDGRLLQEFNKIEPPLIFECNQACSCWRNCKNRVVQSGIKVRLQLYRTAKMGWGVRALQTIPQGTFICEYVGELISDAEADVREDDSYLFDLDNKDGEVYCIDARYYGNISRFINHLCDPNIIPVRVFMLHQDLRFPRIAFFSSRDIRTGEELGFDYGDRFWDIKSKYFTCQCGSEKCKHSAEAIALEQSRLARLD
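Compounds were preincubated with 20 nM G9a for 15 min, after which biotinylated H3K9 peptide (500 nM) and SAM (20 uM) started a 2 h room-temperature reaction. Monomethylated product was quantified by antibody-based AlphaScreen chemiluminescence.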
BAZ2B inh: blocks human BAZ2B | 360,000 compounds, 4.4% hits | Q9UIF8 | Potency, µM (top dose mostly 114 µM), without a hit: at the highest dose activity change, negative = inhibition, most hits filed as inhibitors | AID 504333 | AlphaScreen BAZ2B-H3K14Ac peptide displacement; also: potency is read from the fitted curve at half-maximal effect; % is scaled to controls: 0 for no effect and ±100 for the full control effect; nearly all actives have a fitted effect of over 60% in size
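AlphaScreen displacement: compounds (up to 110uM) incubated 30 min at room temperature with a preformed 50 nM BAZ2B/50 nM biotinylated H3K14Ac peptide complex in PBS pH 7.4 with Tween-20. Donor and acceptor beads at 10 ug/mL final added, 20 min light-protected before reading.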
HP1b chromo inh: blocks HP1-beta chromodomain binding to methylated histone tails; P83916; AlphaScreen HP1-beta / biotin-H3K9me3 peptide binding; Potency, µM (series often up to 114 µM), without a hit: at the top dose activity change, negative = inhibition, most hits filed as inhibitors; 390,000 compounds, 0.56% hits; also: potency is read from the fitted curve at half-maximal effect; nearly all actives have a fitted effect of over 70% in size
Target sequence (P83916 whole entry, looked up): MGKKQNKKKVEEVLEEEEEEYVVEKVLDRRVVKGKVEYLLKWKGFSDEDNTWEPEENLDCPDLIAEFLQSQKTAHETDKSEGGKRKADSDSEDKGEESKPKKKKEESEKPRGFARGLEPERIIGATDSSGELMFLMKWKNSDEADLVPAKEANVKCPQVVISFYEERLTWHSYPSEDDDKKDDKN
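HP1-beta protein (50 nM final) preincubated 30 min at room temperature with biotinylated H3(1-18)K9me3 peptide (50 nM) in PBS pH 7.4, 0.01% Tween-20, then compound added for 30 min. AlphaScreen streptavidin donor/nickel chelate acceptor beads (10 ug/mL final), 30 min dark, luminescence read.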
Numbers without * were called inactive; ? = inconclusive; / = no result given; [ ] = dose if it differs, or a comment. This is a sample that favours compounds with a hit; in the whole collection about 10% have one here. Unless noted, calls follow the shape of the dose curve; as a rule, active = well fitted inhibition curve with a large enough effect; inconclusive = small, poorly fitted or top-dose-only effect; inactive = no such curve, though single readings can be large or run the other way.

SMILES | JMJD2A Tudor | Six1-Eya2 blk | CtBP-E1A blk | G9a block | BAZ2B inh | HP1b chromo inh
O=C(Nc1cc(C(F)(F)F)ccc1Cl)[C@H](O)CCc1ccccc1 | 26% | / | / | / | / | /
CCCn1c(SCC(=O)N2CCCCC2)nnc1-c1ccccn1 | / | / | / | -4% | 1% | /
COc1ccc(Nc2ccc3cc(S(=O)(=O)N4CCCC4)ccc3n2)cc1OC | ? | / | / | 14µM* | ? | 22%
CCOC(=O)C1=C(N)Oc2cc(C)[nH]c(=O)c2C1c1ccncc1 (centres undefined) | -12% | -3 | 5 | 10% | -8% | 21%
CCN(CC)c1ccc(CNc2nnnn2C)cc1 | -10% | -6 | -5 | 32µM* | ? | 15%
COc1ccccc1-c1c(C)nn2c(C(F)(F)F)cc(-c3ccccc3)nc12 | -34% | / | / | 8.9µM* | ? | -7%
COc1ccc(-c2cn3cccnc3n2)cc1NC(=O)c1ccc(Br)o1 | ? | -16 | -20 | 2.8µM* | ? | 36%
CCC(C)c1ccccc1N1CC(C(=O)Nc2ccc(S(=O)(=O)N3CCOCC3)cc2)CC1=O (centres undefined) | -20% | -1 | 1 | 50µM* | 11% | 8%
COC(=O)c1ccccc1NC(=O)CSc1nc2ccsc2c(=O)n1CCC(C)C | -23% | / | / | 16%[59 µM] | 4% | 31%
Cc1ccc(SCCN2CCN(C)CC2)cc1 | -13% | 2 | -12 | 50µM* | -25% | 15%
CCCNC(=O)C1(C)CCCN(CCOc2ccccc2)C1 (centres undefined) | / | 3 | 8 | / | / | /
CN(Cc1ccccc1)c1ccc(-c2nc(-c3ccccn3)no2)cc1[N+](=O)[O-] | 6% | / | / | ? | 4% | 40%
CS(=O)(=O)Nc1ccccc1Oc1ccccc1 | -5% | 3 | 12 | 16%[59 µM] | 2% | 32%
CCNC(=O)C1(C)CCCN(Cc2cccc3c(OC)cc(C(=O)OCC)cc23)C1 (centres undefined) | / | 2 | 2 | / | / | /
c1cc(CNc2ccc3c(c2)OCO3)ccn1 | ? | -6 | -10 | 35µM* | ? | -54%
Cc1cc(S(=O)(=O)N2CCN(Cc3noc(CCC(=O)N4CCCCC4)n3)CC2)ccc1F | -18% | / | / | ? | -22% | 18%
Cc1cnc(C(=O)Nc2nnc(C(C)C)s2)cn1 | 0.28µM* | ? | ? | 1µM* | 50µM* | 28%
COc1ccc(-c2nc3ccccc3s2)cc1NC(=O)COc1cccc(C)c1 | -7% | / | / | 10%[59 µM] | -11% | 27%
CN(C)c1ccc(/C=C(\C#N)c2ccccc2)cc1 | ? | ? | / | 17% | -26% | 3%
COc1cc(/C=N/N2C(=O)CSC2=S)ccc1O | -46% | -23 | ? | -15%[12.7 µM] | ? | ?
COC(=O)c1cc2sccc2n1CC(=O)Nc1ccc(OC)c(OC)c1OC | -6% | -13 | -2 | -32%[59 µM] | 0% | -5%
COc1cccc(-c2nn(-c3ccccc3)cc2CN(C)Cc2ccon2)c1 | 6% | 26 | / | 42% | 9% | 101%
CCOC(=O)N1CCN(C(=O)CN(c2ccc(OCc3ccccc3)cc2)S(C)(=O)=O)CC1 | -10% | 4 | 10 | 5%[59 µM] | -4% | 33%
COc1ccc(N2CCN(C(=O)c3ccc(CS(=O)Cc4ccc(Cl)cc4)o3)CC2)cc1 (centres undefined) | ? | -5 | -4 | 50µM* | ? | -6%
Cc1cc(NC(=O)Cn2cc([N+](=O)[O-])cn2)no1 | 3% | 0 | 42 | 50µM* | -15% | 46%
SMILES | JMJD2A Tudor | Six1-Eya2 blk | CtBP-E1A blk | G9a block | BAZ2B inh | HP1b chromo inh
CN1CCC(=NNC(=O)C(=O)NCc2ccccc2)CC1 | -9% | 5 | 7 | 40µM* | -1% | 17%
Cn1nc(C(=O)Nc2nc3ccccc3[nH]2)ccc1=O | -35% | -6 | -21 | 32µM* | ? | 19%
Cc1ccc(S(=O)(=O)N(C)C)cc1NC(=O)c1cc(-c2ccco2)nc2ccccc12 | ? | -13 | 0 | 40µM* | ? | 7%
CCOc1ccc(N=Nc2c(C)[nH]n(-c3ccccc3)c2=O)cc1 | ? | -8 | -28 | 1%[0.501 µM] | ? | -6%
Cc1cccc(N2C(=O)/C(=C/c3cccnc3)SC2=S)c1 | ? | 3 | 0 | 16µM* | ? | -8%
O=C(Cc1ccccc1)NNS(=O)(=O)c1ccccc1[N+](=O)[O-] | -6% | 5 | 8 | ? | 0% | 19%

Assay outcomes deposited in PubChem BioAssay by National Center for Advancing Translational Sciences (NCATS).
